# Test results published in PubChem BioAssay AID652104 (National Center for Advancing Translational Sciences (NCATS), 2013).
# In all, about 410,000 compounds went through this assay and about 7,200 (1.8%) were called active. Another 7% or so got no clear call; they are omitted. Calls follow the shape of the dose curve; as a rule, active = well fitted activation curve with a large enough effect; inconclusive = small, poorly fitted or top-dose-only effect, or another doubt; inactive = no such curve, though single readings can be large or run the other way. For the sample, actives were picked, then their nearest neighbours and some compounds at random.
# Test: qHTS of TDP-43 Inhibitors; also: nearly all actives have a fitted effect of over 50% in size; as to growth rescue (activation): % of control where 0% means no effect
# Details: TDP-43 expressing yeast growth rescue, BacTiter-Glo, 24 h; series mostly up to 46.1 µM; growth rescue (activation): at the top concentration
# From the text: The goal of this project is to identify new chemical probes capable of reversing the toxicity associated with TDP-43 which is associated with frontotemporal lobar degeneration and amyotrophic lateral sclerosis. These compounds will provide a complementary approach to deciphering the tangled mechanisms of toxicity and protection that we have uncovered through genome-wide genetic screens and are beginning to uncover in a large-scale proteomics analysis with mass spectroscopy.
# To this end, a miniaturized assay was developed to be screened against the Molecular Libraries Small Molecule Repository (MLSMR) to discover TDP-43 inhibitors. Please note that in the set-up this yeast-based assay compounds that inhibit as TDP-43, have a read-out as activators.
# NIH Chemical Genomics Center [NCGC]
# NIH Molecular Libraries Probe Centers Network [MLPCN]
# Assay Submitter (PI): Susan Lindquist, Whitehead Institute/MIT
# Dispense 2.5 microL yeast galactose medium per 1536-well plate, pin compound, dispense 2.5 microL TDP-43 expressing yeast in galactose medium at OD600=0.02 (pregrown in raffinose medium to mid-log phase) per well, incubate for 24 hr at 30 deg C, and cell growth will be measured using 5 microL of Bactiter/Glo reagent to entire plate and read using Luminescence Protocol in ViewLux.
# Potency is read from the fitted curve at half-maximal effect.
SMILES,growth rescue (activation),Potency
O=C(O)c1ccccc1CSc1nc2ccccc2s1,,12.6 µM (active)
Cc1cc(C)cc(-n2ccnc2SCC(=O)Nc2nc3ccccc3s2)c1,5.14% (inactive),
CCCCN1CC(c2nc3ccccc3n2CCCCOc2ccc(C)cc2C)CC1=O (configuration not stated),-86.6% (inactive),
Cc1nc2ccc(C(=O)N3CCN(c4ccccc4)CC3)cc2s1,,14.1 µM (active)
CC(=O)Nc1ccc(NC(=O)C2CCCN2S(=O)(=O)c2cccc(C(F)(F)F)c2)cc1 (configuration not stated),14.9% (inactive),
Cc1ccc(CNC(=O)CCc2c(C)nc3c(c(C)nn3-c3ccccc3)c2C)cc1,7.91% (inactive),
CC(O)c1nc2ccccc2n1Cc1ccc([N+](=O)[O-])cc1 (configuration not stated),5.24% (inactive),
COc1ccc(NC(=O)c2cc3cc(C)ccc3n2C)cc1,2.24% [at 9.22 µM] (inactive),
CCc1nc2nc(C)cc(Nc3ccc(F)c(Cl)c3)n2n1,24.6% (inactive),
O=S(=O)(NCC1OCCc2ccccc21)c1ccccc1 (configuration not stated),,10 µM (active)
C=CCNc1nc(C)nc(OC)n1,9.35% (inactive),
CN(C)c1ccc(C(CNS(=O)(=O)c2cc(F)ccc2F)N2CCOCC2)cc1 (configuration not stated),-9.72% (inactive),
COc1ccc(Cn2c(=O)sc3ccccc32)cc1OC,,11.2 µM (active)
COc1ccc(C2=NN(C(C)=O)C(c3ccccc3)C2)cc1 (configuration not stated),,14.1 µM (active)
COc1ccc(-c2cn3c(n2)sc2cc(C(=O)Nc4ccccc4F)ccc23)cc1,18.7% (inactive),
CC(=O)c1ccc(OC(=O)N2CCOCC2)cc1,-20.1% (inactive),
O=C(COc1ccc2ccccc2c1)N1CCN(C(=O)c2cccs2)CC1,11% (inactive),
Nc1c(C(=O)c2cccs2)sc2nsc(SCCN3CCCCC3)c12,-31% (inactive),
COc1ccc(OC)c(C(=O)c2ccc(C(=O)N3CCN(Cc4csc(C)n4)CC3)cc2)c1,-12.4% (inactive),
COC(=O)C1NN=C(C(=O)c2ccc(Br)cc2)C1c1cccc(Br)c1 (configuration not stated),,25.1 µM (active)
CCCCn1c(CNC(=O)C23CC4CC(CC(C4)C2)C3)nnc1SCC(=O)Nc1ccc(C)cc1,16.7% (inactive),
Cc1ccc2nc(COc3cccc(NC(=O)c4cccc(Cl)c4)c3)cc(=O)n2c1,9.56% (inactive),
CCC(C(=O)Nc1cccc(-c2nc3cccnc3s2)c1C)c1ccccc1 (configuration not stated),-2.05% (inactive),
CN(c1ccccc1)S(=O)(=O)c1cc(C(=O)OCC(=O)N2CCN(C(=O)c3ccco3)CC2)ccc1Cl,14.5% (inactive),
Cc1ccc2nc(COc3ccc(NC(=O)COc4ccccc4F)cc3)cc(=O)n2c1,-13.1% (inactive),
CC(N=Cc1nc(-c2ccccc2)oc1O)c1ccccc1 (configuration not stated),,12.6 µM (active)

SMILES,growth rescue (activation),Potency
Cc1ccc(NC(=O)CSc2nc3c([nH]c4ccccc43)c(=O)n2-c2ccccc2)c(C)c1,5.4% (inactive),
COc1ccc(Cn2c(C(=O)O)c(CNCc3cccc(OC)c3)c3ccc(C)cc32)cc1,5.91% (inactive),
COc1ccc(-c2nn(CC(=O)NC3CCCC3)c3c2cnc2ccc(F)cc23)cc1,22.7% (inactive),
COc1ccc(-c2csc(-c3c(N)c(C(=O)c4ccc(OC)c(OC)c4)n4ccccc34)n2)cc1,9.93% (inactive),
Cc1oc(-c2ccccc2)nc1Cn1c(SCc2cccc(C(F)(F)F)c2)nc2cccnc21,,20 µM (active)
CCC(C)NC(=O)c1cc(Cl)ccc1OC (configuration not stated),4.16% (inactive),
COc1ccccc1N1CCN(c2ncnc3onc(-c4ccc(F)cc4)c23)CC1,,15.8 µM (active)
CC(C)(C)NC(=O)NC(=O)COC(=O)Cc1c(F)cccc1Cl,24.5% (inactive),
CCCc1nc2c3ccccc3ccn2c1Cc1ccccc1C(F)(F)F,-67.8% (inactive),
CCOC(=O)c1scc(-c2ccc(C)cc2)c1S(=O)(=O)Nc1cc(C)ccc1C,4.09% (inactive),
CN(C)c1ccnc2sc(C(=O)c3ccccc3)c(N)c12,,6.31 µM (active)
O=C(Nc1cccc(F)c1)[C@@H]1CCCN1,4.62% (inactive),
CCCCNC(=O)c1ccc(-n2c(=S)[nH]c3ccccc3c2=O)cc1,5.1% (inactive),
Cc1cccc(NC(=O)c2cc3c(C)nn(-c4ccccc4)c3s2)c1,,35.5 µM (active)
CC(C)C12CN3CC(C(C)C)(CN(C1)C3c1ccc(OCc3ccccc3)cc1)C2=O (configuration not stated),15.9% (inactive),
NNC(=O)CSc1nnc(-c2ccccc2)n1-c1ccccc1,-9.48% (inactive),
Cc1ccc2onc(CC(=O)N3CCN(c4ccc(Cl)cc4)CC3)c2c1,,20 µM (active)
CCn1c(SCC(=O)Nc2ccc3c(c2)OCCO3)nc2c(c1=O)SC(C)C2 (configuration not stated),-11.8% (inactive),
COc1ccc(NC(=O)C(=O)NCc2ccco2)cc1,19% (inactive),
Cc1ccc(Cl)cc1N(C)C(=O)C1CCCN(c2ncnc3onc(-c4ccc(F)cc4)c23)C1 (configuration not stated),,35.5 µM (active)
COc1cccc(C(NC(C)=O)c2nc(-c3ccccc3OC)cs2)c1 (configuration not stated),13.7% (inactive),
COc1ccc(-c2nc3cnccn3c2NC(C)(C)CC(C)(C)C)cc1O,1.88% (inactive),
N/C(=N\OC(=O)CCC1CCCCC1)c1ccccn1,,8.91 µM (active)
COc1ccc(CN2CCCC(CNC(=O)c3ccc(F)cc3)C2)cc1OC (configuration not stated),-11.7% [at 0.397 µM] (inactive),
CC(C)C[C@@H]1Cc2[nH][nH]c(=O)c2[C@H](CCc2ccccc2)O1,6.76% (inactive),
CC(C)OP(=O)(OC(C)C)C(Nc1ccccc1)c1cccc([N+](=O)[O-])c1 (configuration not stated),-9.78% (inactive),

SMILES,growth rescue (activation),Potency
CSCc1cc(N(C)C)nc(SCc2ccc(Cl)cc2Cl)n1,26.4% (inactive),
COC(=O)c1ccccc1NC(=O)c1ccc(COc2ccccc2Cl)o1,8.94% (inactive),
Cn1c(=O)c([N+](=O)[O-])c(Oc2ccccc2)c2ccccc21,17.6% (inactive),
CCCn1c2ccccc2c2cnn(CC(=O)NCCCOC(C)C)c(=O)c21,15.2% (inactive),
O=C1C=C(c2ccnc3cc(Cl)ccc23)C[C@@H](c2ccc3c(c2)OCO3)C1,,22.4 µM (active)
COc1ccccc1N1CCN(Cc2ccc(OC)c3ccccc23)CC1,-3.99% (inactive),
Cc1oc2ncnc(N3CCOCC3)c2c1C(=O)NCCc1ccccc1,20.6% (inactive),
CCCCc1ccc(NC(=O)NCc2cccnc2)cc1,6.28% (inactive),
CC(C)Cc1ccc(-c2cc3nc(NCc4cccc(Cl)c4)ccn3n2)cc1,9.06% (inactive),
COc1ccccc1Nc1cc(C(=O)NCCCN(C)C2CCCCC2)c2ccccc2n1,-13.9% (inactive),
O=C(Nc1cccc2cccnc12)c1cccc2c(Br)cccc12,25.1% (inactive),
Cc1nc(N)sc1-c1ccccc1,-12.8% (inactive),
O=C(c1cc(COc2cccc(C(F)(F)F)c2)on1)N1CCSCC1,,22.4 µM (active)
COc1ccc(CNC(=O)COCc2cc(-c3cccs3)on2)cc1OC,4.8% (inactive),
COc1cccc(NC(=O)c2csnn2)c1,10.3% (inactive),
Cc1ccc(Sc2ccc(NC(=O)c3ccc(F)cc3)cc2C#N)cc1,-20.1% (inactive),
C[C@@H](Nc1nc(-c2ccccc2)nc2c1oc1ccccc12)C(=O)O,1.72% (inactive),
Cc1ccc2nc3c(cc(C(=O)NC4CCCCC4)c(=N)n3C(C)C)c(=O)n2c1,19.8% (inactive),
O=C(Nc1ccc(-c2nc3cc(NC(=O)c4ccccc4Cl)ccc3o2)cc1)c1ccccc1Cl,-11% (inactive),
Nc1nc(Nc2ccccc2F)nc(NC2CCCCC2)c1[N+](=O)[O-],-5.06% (inactive),
CC(=O)c1ccc(NC(=O)CSc2nnc(NC(=O)Nc3ccccc3)s2)cc1,0% (inactive),
COc1cc(C(=O)NCCS(=O)(=O)N2CCN(c3ccccc3)CC2)cc(OC)c1OC,22.3% (inactive),
CCOc1cc(C2C(C(=O)Nc3ccc(OC)cc3)=C(C)Nc3nc(SC)nn32)ccc1O (configuration not stated),26.8% (inactive),
Cc1ccc2nc(SCC(=O)Nc3cccc4ccccc34)nc(=O)n2c1,2.84% (inactive),
COc1ccc2oc(-c3ccc(C)c(NC(=O)c4sc5ccccc5c4Cl)c3)nc2c1,-4.39% (inactive),
Cc1cccc2cc3c(N)c(C(=O)N4CCCc5ccccc54)sc3nc12,,15.8 µM (active)

SMILES,growth rescue (activation),Potency
CC(C)Cn1cnc2c(SCc3ccc(Cl)cc3)nc(N)nc21,25.8% (inactive),
CC1CCN(C(=O)CN(c2ccc(Oc3ccccc3)cc2)S(C)(=O)=O)CC1,,12.6 µM (active)
COc1ccc(C2NC(=O)N(C)C3=C2C(=O)N(c2ccc(C(=O)O)cc2)C3)cc1 (configuration not stated),-4.05% (inactive),
Cc1ccc(CSc2oc(-c3cccs3)nc2S(=O)(=O)c2ccc(C)cc2)cc1,-1.5% (inactive),
Cc1ccccc1OCC(=O)NCC(=O)OCC(=O)c1ccc2ccccc2c1,-10.9% (inactive),
COc1cccc(N2CCN(S(=O)(=O)c3cc(Br)cc4c3N(C(=O)C3CC3)CC4)CC2)c1,21.5% (inactive),
O=C(COC(=O)c1cccc(Cl)c1)NC1CCCCCCC1,,22.4 µM (active)
Cc1c(CCNC(=O)c2ccc(C(F)(F)F)cc2)sc2nc(-c3ccc(F)cc3)nn12,1.73% (inactive),
CC(=O)c1ccc(S(=O)(=O)NCCC(=O)N2CCN(c3ccccn3)CC2)cc1,13.3% (inactive),
COc1ccc(NC(=O)Cn2c(=O)cc(C)c3c(C)nn(-c4cccc(Cl)c4C)c32)cc1OC,15.4% (inactive),
Cc1cccc2nc(-c3ccc(Cl)s3)c(Nc3ccc4c(c3)OCCO4)n12,23.9% (inactive),
COc1cccc2c1cc1c(=O)n(CC(=O)N3CCN(c4cccc(Cl)c4)CC3)nc(C)n12,7.4% (inactive),
Nc1ncc(S(=O)(=O)Nc2ccc(OC(F)(F)F)cc2)cn1,20.6% (inactive),
Cc1ccc(CNC(=O)CCC(=O)N2Cc3ccccc3Oc3ncccc32)cc1,14.9% [at 9.22 µM] (inactive),
O=C(O)/C=C/c1ccc2c(c1)OCCO2,,15.8 µM (active)
O=C(N/N=C\c1cc(Br)c(Br)o1)C1COc2ccccc2O1 (configuration not stated),,11.2 µM (active)
Cc1ccc(CCNC(=O)c2ccc3c(c2)nc2n3CCC(C)C2)cc1 (configuration not stated),13.3% (inactive),
COC(=O)C1=CN(c2c(C)cc(C)cc2C)C(N)=C(C#N)C1c1cccc(F)c1 (configuration not stated),,22.4 µM (active)
Cc1ccc(Cn2c(=O)n(Cc3nc(-c4ccccc4)no3)c(=O)c3cc4c(cc32)OCO4)cc1,1.98% (inactive),
CC1Cc2cc(S(=O)(=O)CCC(=O)NCc3ccc(Cl)cc3)ccc2N1C(=O)C1CC1 (configuration not stated),3.43% (inactive),
O=C(Cn1ncc2c3ccccc3n(Cc3ccccc3)c2c1=O)NC1CCCCCC1,14.8% (inactive),
CCCC[C@H]1COCCS(=O)(=O)N1Cc1cccc(Cl)c1,,12.6 µM (active)
CC1Cc2nc(SCC(=O)Nc3ccccc3F)n(C)c(=O)c2S1 (configuration not stated),25.8% (inactive),
COc1ccc2c(c1)CCc1c(C(=O)N3CCCC3)noc1-2,-5.8% (inactive),
